# Measured values published in PubChem BioAssay.
# Activity calls are given as the source filed them.
# Assays:
# [1] = anti-His antibody binders, primary screen, artefact control for SMM control protein annotation, biochemical, small-molecule microarray, 635 nm fluorescence (AID 1128); settings: anti-His Alexa647 antibody binding, higher = more signal;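 note: score merges feature fluorescence with signal-to-noise for each printed compound spot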
# [2] = tested on: Human papillomavirus type 1a E7 protein (residues 1-88); test: HPV1a E7 small-molecule binders, primary screen, biochemical, small-molecule microarray, residues 1-88, 635 nm (AID 1129); settings: small-molecule microarray binding, fluorescence 635 nm; higher = more signal
# [3] = molecular target: Focal adhesion kinase 1 (Homo sapiens) (UniProt Q05397); test: small-molecule microarray binders of FAK, primary screen, biochemical, 635/667 nm fluorescence, BSA, DTT (AID 1130); settings: PTK2 binding, 635 nm fluorescence, higher = more signal;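 note: composite of spot emission at 667 nm and signal to noise over triplicate slides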
# [4] = tested on: Fibrinogen (Alexa647-labelled); test: fibrinogen binders on compound microarrays, profiling panel, artefact control for SMM control-protein annotation, biochemical, small-molecule microarray, 635/667 nm fluorescence (AID 1131); settings: fibrinogen-A647 binding fluorescence, higher = more signal;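 note: z-score merges 667 nm fluorescence with per-spot signal-to-noise over triplicate slides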
# [5] = molecular target: Follistatin (Homo sapiens) (UniProt P19883); test: follistatin binders on small-molecule microarrays, primary screen, biochemical, small-molecule microarray, 635/667 nm fluorescence (AID 1132); settings: FST binding, 635 nm fluorescence, higher = more signal
# [6] = molecular target: Fibroblast growth factor 2 (Homo sapiens) (UniProt P09038); test: FGF2 binders on small-molecule microarrays, primary screen, biochemical, small-molecule microarray, 635/667 nm fluorescence (AID 1133); settings: small-molecule microarray binding, FGF2, fluorescence 635/667; higher = more signal
# [7] = mitochondrial membrane potential change in A549 cells, profiling panel, cell-based, JC-1 fluorescence, basal, 24 h, 100 nL (AID 1138); settings: higher = more signal;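 note: A549 lung adenocarcinoma cells under basal conditions with no added stimulus; test concentration not given here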
# [8] = tested on: Lefty1; test: Lefty1 binders on small-molecule microarrays, primary screen, biochemical, small-molecule microarray, 635/667 nm fluorescence (AID 1139); settings: small-molecule microarray binding, fluorescence 635/667; higher = more signal
# [9] = tested on: wheat germ agglutinin (Triticum aestivum), Alexa647-labelled; test: wheat germ agglutinin binders on compound microarrays, profiling panel, artefact control for SMM control-protein annotation, biochemical, small-molecule microarray, 635/667 nm fluorescence (AID 1140); settings: WGA-A647 binding, 635 nm fluorescence, higher = more signal;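 note: score merges 667 nm feature emission with signal to noise over triplicate slides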
# [10] = molecular target: Luciferin 4-monooxygenase (Photinus pyralis) (UniProt P08659); test: firefly luciferase enzyme inhibitors, primary screen, biochemical, luminescence, purified enzyme, 2006 set (AID 1141); settings: SteadyGlo luminescence, 30 min, higher = more signal, called active from +8 up or from −8 down;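 note: cell-free assay with purified firefly luciferase at 100 ng per well in PBS; test concentration not given here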
# Luciferin 4-monooxygenase (Photinus pyralis), sequence (P08659 whole entry, looked up): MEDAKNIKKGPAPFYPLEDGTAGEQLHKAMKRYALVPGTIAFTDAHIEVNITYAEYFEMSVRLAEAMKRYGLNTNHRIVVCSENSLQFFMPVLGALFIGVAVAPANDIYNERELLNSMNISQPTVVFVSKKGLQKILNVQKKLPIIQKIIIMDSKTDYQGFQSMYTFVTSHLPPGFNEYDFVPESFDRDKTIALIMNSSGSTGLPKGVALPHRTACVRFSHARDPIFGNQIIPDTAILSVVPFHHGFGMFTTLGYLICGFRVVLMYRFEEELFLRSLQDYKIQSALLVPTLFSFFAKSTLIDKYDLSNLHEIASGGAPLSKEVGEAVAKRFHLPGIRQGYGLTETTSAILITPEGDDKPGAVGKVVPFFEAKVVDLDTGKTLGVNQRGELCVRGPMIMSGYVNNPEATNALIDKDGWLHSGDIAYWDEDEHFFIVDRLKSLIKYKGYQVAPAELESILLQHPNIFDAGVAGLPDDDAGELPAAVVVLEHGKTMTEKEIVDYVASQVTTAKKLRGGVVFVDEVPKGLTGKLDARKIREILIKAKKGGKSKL
# Follistatin (Homo sapiens), sequence (P19883 whole entry, looked up): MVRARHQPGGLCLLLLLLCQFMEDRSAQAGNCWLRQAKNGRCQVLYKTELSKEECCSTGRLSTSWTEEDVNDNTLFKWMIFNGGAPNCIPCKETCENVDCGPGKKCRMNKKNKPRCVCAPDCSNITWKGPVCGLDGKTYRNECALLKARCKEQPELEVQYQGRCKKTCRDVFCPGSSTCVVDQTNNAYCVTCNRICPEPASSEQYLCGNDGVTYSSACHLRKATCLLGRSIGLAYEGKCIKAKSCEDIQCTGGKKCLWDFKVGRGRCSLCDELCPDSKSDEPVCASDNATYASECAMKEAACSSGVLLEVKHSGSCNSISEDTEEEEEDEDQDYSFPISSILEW
# Focal adhesion kinase 1 (Homo sapiens), sequence (Q05397 whole entry, looked up): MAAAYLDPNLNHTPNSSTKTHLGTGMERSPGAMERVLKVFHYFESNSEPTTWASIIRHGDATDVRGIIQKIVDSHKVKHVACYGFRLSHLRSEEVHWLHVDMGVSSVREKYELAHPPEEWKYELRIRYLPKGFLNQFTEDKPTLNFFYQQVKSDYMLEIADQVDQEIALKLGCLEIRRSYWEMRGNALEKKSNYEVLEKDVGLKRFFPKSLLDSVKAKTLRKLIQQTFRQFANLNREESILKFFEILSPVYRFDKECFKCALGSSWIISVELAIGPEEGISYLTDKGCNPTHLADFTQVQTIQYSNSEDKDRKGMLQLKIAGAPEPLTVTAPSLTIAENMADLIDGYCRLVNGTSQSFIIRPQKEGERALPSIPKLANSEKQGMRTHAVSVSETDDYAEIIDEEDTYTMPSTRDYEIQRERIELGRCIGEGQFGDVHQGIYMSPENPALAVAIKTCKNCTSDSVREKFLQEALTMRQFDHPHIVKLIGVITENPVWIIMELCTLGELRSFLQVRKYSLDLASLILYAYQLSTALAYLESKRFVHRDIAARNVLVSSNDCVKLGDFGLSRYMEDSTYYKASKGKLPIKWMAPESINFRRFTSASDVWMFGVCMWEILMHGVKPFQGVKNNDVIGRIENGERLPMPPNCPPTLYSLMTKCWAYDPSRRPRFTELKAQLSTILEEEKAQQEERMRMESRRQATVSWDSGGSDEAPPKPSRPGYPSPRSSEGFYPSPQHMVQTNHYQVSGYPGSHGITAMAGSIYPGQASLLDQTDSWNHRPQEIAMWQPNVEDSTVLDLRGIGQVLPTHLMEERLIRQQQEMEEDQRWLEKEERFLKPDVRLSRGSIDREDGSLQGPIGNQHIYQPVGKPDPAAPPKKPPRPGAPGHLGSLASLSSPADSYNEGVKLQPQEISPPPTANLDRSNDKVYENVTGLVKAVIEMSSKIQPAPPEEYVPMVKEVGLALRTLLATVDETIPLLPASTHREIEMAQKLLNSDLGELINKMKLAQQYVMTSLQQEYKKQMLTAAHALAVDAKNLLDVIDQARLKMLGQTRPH
# Fibroblast growth factor 2 (Homo sapiens), sequence (P09038 whole entry, looked up): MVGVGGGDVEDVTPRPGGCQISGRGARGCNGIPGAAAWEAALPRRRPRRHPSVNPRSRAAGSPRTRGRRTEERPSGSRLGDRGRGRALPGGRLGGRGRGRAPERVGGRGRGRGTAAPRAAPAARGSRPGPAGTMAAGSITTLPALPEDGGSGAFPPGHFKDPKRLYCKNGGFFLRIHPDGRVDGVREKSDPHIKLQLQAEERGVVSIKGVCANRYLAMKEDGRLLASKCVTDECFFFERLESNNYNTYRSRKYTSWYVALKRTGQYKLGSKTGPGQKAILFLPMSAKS
SMILES,composite z-score [1],composite z-score [2],composite z-score [3],composite z-score [4],composite z-score [5],composite z-score [6],z-score [7],composite z-score [8],composite z-score [9],z-score [10]
COc1ccc(C(=O)Nc2cccc(CN3C(=O)[C@@]4(O[C@@H](CCn5cc(CCO)nn5)[C@H]([Si](C)(C)c5ccc(OC)cc5)[C@H]4C)c4ccccc43)c2)cc1,1.38,1.16,0.582,0.701,1.35,1.51,-0.0548,1.29,0.701,-0.775 (inactive)
COCCOC(=O)N1C(=O)[C@@]2(c3cc(C#Cc4ccc(OC)cc4)ccc31)[C@H](C(=O)N1CCN(c3ncccn3)CC1)[C@H]1C(=O)O[C@H](c3ccccc3)[C@H](c3ccccc3)N1[C@@H]2c1ccc(O)cc1,0.136,0.64,1.2,-0.126,0.755,0.633,-0.334,0.331,0.428,-0.938 (inactive)
C#CCN(C(/C=C/c1ccccc1)CO)C(C(=O)O)c1ccccc1 (stereo not given),-0.375,-1.19,0.492,0.116,-0.523,-0.354,-1.04,-0.346,-0.0819,-0.104 (inactive)
COCCOC(=O)N1C(=O)[C@@]2(c3cc(C#CC4(O)CCCCCC4)ccc31)[C@H](C(=O)N1CCCCCCC1)[C@H]1C(=O)O[C@H](c3ccccc3)[C@H](c3ccccc3)N1[C@@H]2c1ccccc1OCCO,1.24,1.22,0.808,0.832,1.42,1.11,-1.04,0.955,1.39,-0.969 (inactive)
CCN(CC)c1ccc(N2CC=CC34O[C@@H]5C=CCCOC(=O)C5[C@H]3C(=O)N(CCCCCO)[C@@H]4C2=O)cc1 (stereo not given in full),0.0436,-0.513,-0.172,-0.471,-0.0495,-0.304,2.56,-0.0412,0.169,-1.29 (inactive)
O=c1oc(-c2ccccc2)nc2cc(Br)ccc12,0.118,0.71,0.704,0.481,0.405,0.671,0.112,0.585,0.466,-9.5 (active)
CC(=O)NCCCC[C@@H]1NC(=O)[C@@H]2C[C@H](C(=O)NCCCCCCNC(=O)CS)[C@H](c3ccc(O)cc3)N2C1=O,3.39,0.964,0.208,0.224,0.304,0.104,-0.177,0.236,0.418,-0.557 (inactive)
CC(C)CNC(=O)[C@@]1(c2ccc([N+](=O)[O-])cc2)CC(=O)N(CC23CC4CC(CC(C4)C2)C3)[C@@H]1c1ccc(CO)cc1,0.943,0.662,0.24,-0.0362,0.946,1.1,2.5,0.0651,0.358,-1.61 (inactive)
C=CCOC(=O)[C@H]1[C@@H]2C(=O)O[C@@H](c3ccccc3)[C@@H](c3ccccc3)N2[C@@H](c2ccc(OCCOC(=O)[C@@H]3C[C@@H]4C(=O)NCC(=O)N4[C@@H]3c3ccc(O)cc3)cc2)[C@]12C(=O)Nc1ccccc12,1.56,1.19,0.564,0.478,1.35,1.72,-1.43,1.18,-0.233,-2.56 (inactive)
CCCNC(=O)[C@@H]1c2ccccc2C(=O)N(Cc2ccccc2)[C@H]1c1ccc(CO)cc1,1.88,-0.081,-0.255,0.213,0.122,-0.193,-0.109,-0.82,0.935,-0.322 (inactive)
CCOC(=O)C[C@H]1[C@H](OC(=O)c2ccc(C(=O)c3ccccc3)cc2)[C@@H](NC(=O)C2CCCCC2)c2cc(OCCCO)ccc2N1C(=O)c1ccccc1,0.447,0.881,0.211,0.636,0.27,0.0816,2.14,0.166,0.203,-0.46 (inactive)
O=C(NCc1ccccc1)[C@]1(CCS(=O)(=O)c2ccccc2)N=C(c2ccc(OCCCO)cc2)O[C@@H]1c1ccccc1,1,1.18,0.471,0.939,0.919,-0.0072,-0.864,0.469,0.785,0.781 (inactive)
Cc1ccc(S[C@]2(C(=O)NCC(C)C)CC(=O)N(Cc3ccccc3Cl)[C@@H]2c2ccc(CO)cc2)cc1,1.8,-1.41,-1.09,-0.804,-1.5,-1.21,1.37,-2.17,0.208,-0.79 (inactive)
